# From PubChem BioAssay (NCATS)
# Results filed as inconclusive are left out. Unmarked numbers belong to inactive results. Active and inactive are the calls of the source. Calls follow the shape of the dose curve; as a rule, active = well fitted cell-killing curve with a large enough effect; inconclusive = small, poorly fitted or top-dose-only effect; inactive = flat fitted curve, though single readings scatter.
# Assay: Cell Viability - H-4-II-E (AID 543); also: % is scaled to controls: 0 for no effect and ±100 for the full control effect; nearly all actives have a fitted effect of over 35% in size
# Settings: H-4-II-E rat hepatoma viability; series mostly up to 92.2 µM; activity change, negative = cytotoxic: at the top concentration
# Procedure, shortened: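 Cells seeded at 1500 per well and rested 5 hr; compounds added; 40 hr incubation at 37 °C; CellTiter-Glo added, 20 min at room temperature; luminescence read. Hill-equation fits gave AC50.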
# 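Also: cells exposed to compound for 40 hours.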
row,SMILES,"activity change, negative = cytotoxic"
1,CCC1CO1 (stereo not drawn),-0.619%
2,FC(F)(F)c1cccc(Cl)c1,-1.77%
3,O=Nc1ccc(NO)cc1,-9.79%
4,CC(=O)Nc1ccc(C)cc1,-8.41%
5,CCNc1ccccc1,-2.45%
6,Cc1ccccc1Br,4.68%
7,O=C(O)CNC(=O)c1ccc([N+](=O)[O-])cc1,-11.6%
8,CCCCC/C=C/C=C/C=O,-17%
9,C=C(C)C(=O)OCC(C)C,-3.14%
10,C[C@@H]1CC2(OC[C@]3(C)O[C@H]23)O[C@H]2C[C@@]3(C)[C@@H]4CC[C@H]5C(C)(C)C(O[C@@H]6OC[C@@H](O)[C@H](O)[C@H]6O)CC[C@@]56C[C@@]46CC[C@]3(C)[C@@H]12 (stereo partly drawn),-13.7%
11,c1ccc2n[nH]nc2c1,-17.2%
12,C/C=C1\CC2C=CC1C2 (stereo not drawn),1.58%
13,CCC(O)C(C)(C)C (stereo not drawn),-4.67%
14,CC(=O)OCc1ccco1,-1.85%
15,COc1ccccc1[N+](=O)[O-],-7.3%
16,CCCCC(CC)COCC1CO1 (stereo not drawn),-2.72%
17,Cc1c(N)cccc1[N+](=O)[O-],-9.02%

row,SMILES,"activity change, negative = cytotoxic"
1,ClC/C=C/CCl,-3.48%
2,Cc1cccc(C)c1[N+](=O)[O-],-5.25%
3,Cc1ccc2ccccc2c1[N+](=O)[O-],-3.85%
4,CSc1ccc(C=O)cc1,-6.59%
5,CC(O)COC(C)(C)C (stereo not drawn),3.2%
6,NC(=O)NC(N)=O,-0.985%
7,C=CC(=O)NC(C)C,-2%
8,CCOC(=O)C(C)C(C)=O (stereo not drawn),-0.18%
9,O=C(O)c1ccc(Cl)cc1Cl,-10.7%
10,C=C(C)C1CC=C(C)C(OC(C)=O)C1 (stereo not drawn),-3.4%
11,CCOCCOCC,-0.544%
12,CCCCCCCCN,-0.222%
13,CC(C)=CCC/C(C)=C/C=O,-3.24%
14,C/C=C(/C)C#N,-6.04%
15,CC(C)(c1cc(Br)c(OCC(Br)CBr)c(Br)c1)c1cc(Br)c(OCC(Br)CBr)c(Br)c1 (stereo not drawn),-2.3%
16,Cc1cc(C(=O)O)ccc1[N+](=O)[O-],-7.51%
17,CN(C)CCCNCCCN,1.26%

# Assay: Cell Viability - SH-SY5Y (AID 544); also: nearly all actives have a fitted effect of over 55% in size; also: potency is read from the fitted curve at half-maximal effect;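 as to viability change, negative = cytotoxic: 0% = DMSO alone and -100% = 100 µM tamoxifen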
# Settings: SH-SY5Y neuroblastoma cell viability; viability change, negative = cytotoxic: at 92.2 µM (top of the series)
# Procedure, shortened: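 Cells were plated at 1500 per well and allowed 5 hr at 37 °C. Compounds were added across a concentration range and incubated 40 hr at 37 °C. CellTiter-Glo was added for 20 min at room temperature before luminescence reading.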
SMILES,"viability change, negative = cytotoxic",Potency
CCC1CO1 (stereo not drawn),-11.2%,–
FC(F)(F)c1cccc(Cl)c1,-1.6%,–
O=Nc1ccc(NO)cc1,-93.1% (active),–
CCNc1ccccc1,-3.65%,–
Cc1ccccc1Br,0.297%,–
CCCCC/C=C/C=C/C=O,-10.4%,–
C=C(C)C(=O)OCC(C)C,-0.144%,–
C[C@@H]1CC2(OC[C@]3(C)O[C@H]23)O[C@H]2C[C@@]3(C)[C@@H]4CC[C@H]5C(C)(C)C(O[C@@H]6OC[C@@H](O)[C@H](O)[C@H]6O)CC[C@@]56C[C@@]46CC[C@]3(C)[C@@H]12 (stereo partly drawn),-16.3%,–
c1ccc2n[nH]nc2c1,-0.285%,–
C/C=C1\CC2C=CC1C2 (stereo not drawn),-2.04%,–
CCOC(=O)OCC,-4.16%,–
CC(=O)OCc1ccco1,–,31.6 µM (active)
COc1ccccc1[N+](=O)[O-],-23.8%,–
CCCCC(CC)COCC1CO1 (stereo not drawn),-12.3%,–
Cc1c(N)cccc1[N+](=O)[O-],-7.36%,–
ClC/C=C/CCl,-5.65%,–
Cc1cccc(C)c1[N+](=O)[O-],-3.96%,–

SMILES,"viability change, negative = cytotoxic",Potency
Cc1ccc2ccccc2c1[N+](=O)[O-],-6.12%,–
CSc1ccc(C=O)cc1,-7.49%,–
CC(O)COC(C)(C)C (stereo not drawn),-5.46%,–
Fc1ccccc1,-6.47%,–
NC(=O)NC(N)=O,1.98%,–
C=CC(=O)NC(C)C,-15.7%,–
CCOC(=O)C(C)C(C)=O (stereo not drawn),2.61%,–
O=C(O)c1ccc(Cl)cc1Cl,-2.26%,–
C=C(C)C1CC=C(C)C(OC(C)=O)C1 (stereo not drawn),-9.82%,–
O=C(O)c1ccccc1Cl,-14.6%,–
CCOCCOCC,-1.46%,–
CCCCCCCCN,10.8%,–
CC(C)=CCC/C(C)=C/C=O,-23%,–
C/C=C(/C)C#N,-8.25%,–
CC(C)(c1cc(Br)c(OCC(Br)CBr)c(Br)c1)c1cc(Br)c(OCC(Br)CBr)c(Br)c1 (stereo not drawn),-13.1%,–
Cc1cc(C(=O)O)ccc1[N+](=O)[O-],-10.1%,–
CN(C)CCCNCCCN,-9.9%,–
